This note sets out measurements from ChEMBL document CHEMBL1961873, “Compounds: GSK PKIS; Assays: Nanosyn kinase panel” (2012).

In general, inhibition refers to the change of the read-out against control, counted positive when it falls.

Assay [1] has as its target T1, Inhibitor of nuclear factor kappa-B kinase subunit epsilon (Homo sapiens) (UniProt Q14164).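 Also: reported values are averaged percent inhibition figures against human IKKε.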
T1 sequence (whole entry): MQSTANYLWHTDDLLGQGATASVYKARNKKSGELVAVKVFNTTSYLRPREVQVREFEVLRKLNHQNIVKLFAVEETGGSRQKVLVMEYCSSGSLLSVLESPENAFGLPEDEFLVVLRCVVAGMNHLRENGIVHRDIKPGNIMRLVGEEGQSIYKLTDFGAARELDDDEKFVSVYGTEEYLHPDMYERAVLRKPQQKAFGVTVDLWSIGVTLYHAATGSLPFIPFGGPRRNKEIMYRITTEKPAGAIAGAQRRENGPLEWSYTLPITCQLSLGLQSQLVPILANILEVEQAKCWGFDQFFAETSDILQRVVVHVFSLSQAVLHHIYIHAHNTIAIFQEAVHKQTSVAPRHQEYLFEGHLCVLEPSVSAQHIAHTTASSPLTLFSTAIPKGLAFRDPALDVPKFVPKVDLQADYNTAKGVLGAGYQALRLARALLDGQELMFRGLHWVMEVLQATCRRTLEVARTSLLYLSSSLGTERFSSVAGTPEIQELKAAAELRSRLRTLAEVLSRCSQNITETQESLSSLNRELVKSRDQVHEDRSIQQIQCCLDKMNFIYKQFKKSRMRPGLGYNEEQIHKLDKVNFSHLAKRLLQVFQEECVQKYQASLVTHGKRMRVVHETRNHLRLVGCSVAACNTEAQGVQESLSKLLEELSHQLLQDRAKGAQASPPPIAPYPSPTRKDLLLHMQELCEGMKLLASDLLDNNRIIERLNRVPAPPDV
Particulars: at 1 µM.

The target of assay [2] is T2, Serine/threonine-protein kinase Nek1 (Homo sapiens) (UniProt Q96PY6).
T2 sequence (whole entry): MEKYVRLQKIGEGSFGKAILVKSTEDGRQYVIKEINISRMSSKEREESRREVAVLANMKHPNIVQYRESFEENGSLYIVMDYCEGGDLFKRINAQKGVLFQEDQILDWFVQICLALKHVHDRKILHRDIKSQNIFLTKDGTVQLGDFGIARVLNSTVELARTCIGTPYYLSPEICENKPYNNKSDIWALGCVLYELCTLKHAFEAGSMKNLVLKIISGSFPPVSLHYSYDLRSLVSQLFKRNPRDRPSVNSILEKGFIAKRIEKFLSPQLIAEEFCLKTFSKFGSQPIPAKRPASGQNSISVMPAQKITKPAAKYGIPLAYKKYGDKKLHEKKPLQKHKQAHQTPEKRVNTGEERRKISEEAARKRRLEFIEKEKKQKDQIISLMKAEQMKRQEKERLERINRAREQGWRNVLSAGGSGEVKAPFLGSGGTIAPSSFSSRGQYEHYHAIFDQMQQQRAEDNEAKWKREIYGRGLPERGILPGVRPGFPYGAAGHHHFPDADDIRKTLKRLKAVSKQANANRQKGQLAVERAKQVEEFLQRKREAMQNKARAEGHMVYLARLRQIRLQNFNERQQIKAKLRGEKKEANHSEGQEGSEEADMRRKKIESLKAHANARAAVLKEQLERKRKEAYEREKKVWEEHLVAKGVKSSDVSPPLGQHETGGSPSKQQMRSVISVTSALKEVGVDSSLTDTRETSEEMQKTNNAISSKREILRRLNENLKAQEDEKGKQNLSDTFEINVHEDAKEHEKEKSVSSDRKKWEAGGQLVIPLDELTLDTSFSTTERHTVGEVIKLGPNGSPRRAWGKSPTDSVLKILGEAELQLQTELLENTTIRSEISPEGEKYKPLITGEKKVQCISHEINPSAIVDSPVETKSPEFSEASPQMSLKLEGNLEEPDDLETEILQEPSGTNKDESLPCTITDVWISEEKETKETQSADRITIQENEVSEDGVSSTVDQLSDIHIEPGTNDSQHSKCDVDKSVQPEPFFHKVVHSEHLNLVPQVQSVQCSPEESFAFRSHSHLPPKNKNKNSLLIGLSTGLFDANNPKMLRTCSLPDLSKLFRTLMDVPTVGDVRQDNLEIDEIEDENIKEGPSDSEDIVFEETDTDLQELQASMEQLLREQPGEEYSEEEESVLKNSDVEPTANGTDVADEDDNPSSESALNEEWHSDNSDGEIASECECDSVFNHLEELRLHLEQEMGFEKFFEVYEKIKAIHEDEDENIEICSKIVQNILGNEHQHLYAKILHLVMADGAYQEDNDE
Particulars: at 0.1 µM.

Assay [3] deals with T2, Serine/threonine-protein kinase Nek1 (Homo sapiens). Particulars: at 1 µM.
In assay [4] the target is T3, Serine/threonine-protein kinase Nek2 (Homo sapiens) (UniProt P51955).
T3 sequence (whole entry): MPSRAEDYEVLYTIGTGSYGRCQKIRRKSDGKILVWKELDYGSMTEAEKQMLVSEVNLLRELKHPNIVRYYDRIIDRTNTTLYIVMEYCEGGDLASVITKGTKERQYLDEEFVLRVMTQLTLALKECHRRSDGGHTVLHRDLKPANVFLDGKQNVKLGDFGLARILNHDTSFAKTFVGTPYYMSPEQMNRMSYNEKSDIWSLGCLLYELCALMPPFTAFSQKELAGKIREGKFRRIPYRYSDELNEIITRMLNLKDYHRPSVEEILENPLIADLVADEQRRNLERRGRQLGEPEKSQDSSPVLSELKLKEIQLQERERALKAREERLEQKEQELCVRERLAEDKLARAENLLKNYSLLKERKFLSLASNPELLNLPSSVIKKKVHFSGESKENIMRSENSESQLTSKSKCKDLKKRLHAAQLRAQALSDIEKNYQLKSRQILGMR
Particulars: at 0.1 µM.

Assay [5] addresses T3, Serine/threonine-protein kinase Nek2 (Homo sapiens). Particulars: at 1 µM.
The target in assay [6] is Serine/threonine-protein kinase Nek6 (Homo sapiens) (UniProt Q9HC98). Particulars: at 0.1 µM.
Assay [7] shares this target. Particulars: at 1 µM.
In assay [8] the target is Serine/threonine-protein kinase Nek7 (Homo sapiens) (UniProt Q8TDX7). Particulars: at 0.1 µM.
For assay [9] the target is unchanged. Particulars: at 1 µM.
Assay [10] has as its target T4, Serine/threonine-protein kinase Nek9 (Homo sapiens) (UniProt Q8TD19).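 Also: reported value is the mean percent inhibition of NEK9.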
T4 sequence (whole entry): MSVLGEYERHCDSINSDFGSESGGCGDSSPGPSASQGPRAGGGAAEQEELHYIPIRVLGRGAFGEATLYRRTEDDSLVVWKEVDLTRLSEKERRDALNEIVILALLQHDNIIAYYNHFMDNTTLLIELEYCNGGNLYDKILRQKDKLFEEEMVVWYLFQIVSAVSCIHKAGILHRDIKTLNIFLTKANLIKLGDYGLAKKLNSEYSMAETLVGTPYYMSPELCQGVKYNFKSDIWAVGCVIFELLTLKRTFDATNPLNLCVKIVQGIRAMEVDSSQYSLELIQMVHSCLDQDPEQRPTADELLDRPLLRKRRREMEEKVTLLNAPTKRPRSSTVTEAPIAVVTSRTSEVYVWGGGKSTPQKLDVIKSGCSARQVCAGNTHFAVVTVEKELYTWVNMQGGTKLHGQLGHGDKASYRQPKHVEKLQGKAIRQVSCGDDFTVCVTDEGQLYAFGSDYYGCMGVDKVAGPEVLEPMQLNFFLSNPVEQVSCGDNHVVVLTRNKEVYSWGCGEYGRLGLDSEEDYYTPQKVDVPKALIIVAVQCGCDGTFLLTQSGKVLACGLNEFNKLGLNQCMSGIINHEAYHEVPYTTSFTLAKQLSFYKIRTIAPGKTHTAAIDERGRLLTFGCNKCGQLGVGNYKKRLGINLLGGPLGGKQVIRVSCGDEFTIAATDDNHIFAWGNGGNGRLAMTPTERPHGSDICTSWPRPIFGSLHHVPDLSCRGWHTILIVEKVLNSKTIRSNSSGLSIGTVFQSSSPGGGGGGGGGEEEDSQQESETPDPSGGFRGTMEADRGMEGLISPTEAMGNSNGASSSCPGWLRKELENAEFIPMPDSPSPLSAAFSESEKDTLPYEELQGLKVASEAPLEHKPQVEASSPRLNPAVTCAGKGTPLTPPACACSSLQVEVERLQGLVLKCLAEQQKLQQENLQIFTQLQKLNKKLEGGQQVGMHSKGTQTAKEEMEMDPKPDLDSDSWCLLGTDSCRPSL
Particulars: at 0.1 µM.

Chain of Serine/threonine-protein kinase Nek7 (Homo sapiens) (Q8TDX7 whole entry, looked up): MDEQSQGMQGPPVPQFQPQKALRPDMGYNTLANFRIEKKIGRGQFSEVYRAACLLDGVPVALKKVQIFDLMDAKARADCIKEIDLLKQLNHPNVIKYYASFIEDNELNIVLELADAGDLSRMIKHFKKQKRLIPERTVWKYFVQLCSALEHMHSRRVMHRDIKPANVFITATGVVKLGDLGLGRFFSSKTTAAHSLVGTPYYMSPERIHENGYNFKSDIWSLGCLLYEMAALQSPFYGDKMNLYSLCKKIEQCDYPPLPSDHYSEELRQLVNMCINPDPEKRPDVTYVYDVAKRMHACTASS
Chain of Serine/threonine-protein kinase Nek6 (Homo sapiens) (Q9HC98 whole entry): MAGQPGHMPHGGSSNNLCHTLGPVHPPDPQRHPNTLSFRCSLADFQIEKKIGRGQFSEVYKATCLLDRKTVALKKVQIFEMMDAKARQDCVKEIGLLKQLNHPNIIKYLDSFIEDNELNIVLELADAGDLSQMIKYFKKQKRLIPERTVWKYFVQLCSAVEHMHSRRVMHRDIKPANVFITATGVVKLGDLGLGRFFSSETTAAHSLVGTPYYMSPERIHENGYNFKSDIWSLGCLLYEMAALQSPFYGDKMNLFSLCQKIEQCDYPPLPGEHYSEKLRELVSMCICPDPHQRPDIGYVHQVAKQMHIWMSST

As for `CS(=O)(=O)CCNCc1nc(-c2ccc3ncnc(Nc4ccc(F)c(Cl)c4)c3c2)cs1`, the inhibition in [1] is 2.88%; in assay [2] it was -0.13%; in assay [3] it was 1.85%; in assay [4] it was 2.32%; in assay [5], 2.06%; in assay [6], 3.94%. For the same compound, the inhibition in assay [7] was 4.01%; in assay [8] it was -1.48%; in assay [9] it was 1.7%; in [10], 0.58%.
Consider `CCc1cccc(NC(=O)Nc2ccc(Oc3ccc4nc(NC(=O)OC)[nH]c4c3)cc2)c1`, for which the inhibition in [1] is 3.32%; in [2], 0.6%; in assay [3], 1.24%; in [4], 1.78%; in assay [5], 1.1%; in assay [6], 0.58%. Moreover, the inhibition was 3.24% in [7], -1.37% in assay [8], -2.89% in [9] and 3.74% in assay [10].
In the case of `c1cnn2ncc(-c3ccnc(Nc4ccc5c(c4)OCCO5)n3)c2c1`, the inhibition stood at 20.5% in [1]; 4.85% in assay [2]; 20.4% in [3]; 4.88% in [4]; 15.4% in assay [5]; 3.89% in assay [6]. The inhibition in [7] worked out at 4.5%; in assay [8], 3.53%; in assay [9], 6.49%; in assay [10], 16.2%.
With `CS(=O)(=O)CCNCc1ccc(-c2ccc3ncnc(Nc4ccc(OCc5cccc(F)c5)c(C(F)(F)F)c4)c3c2)o1`, the inhibition stood at 2.73% in [1]; 2.28% in assay [2]; 4.09% in assay [3]; 4.44% in assay [4]; 3.68% in assay [5]; 2.48% in assay [6]. Also, the inhibition is 3.62% in assay [7], 4.72% in assay [8], 4.32% in [9] and 7.55% in assay [10].
Consider `CCn1c(-c2nonc2N)nc2cncc(C(=O)N3CC[C@H](N)C3)c21`, for which the inhibition in assay [1] came out at 36.1%; in [2], 1.89%; in assay [3], 3.47%; in assay [4], 5.3%; in assay [5], 6.1%; in [6] it was 0.64%. Besides, the inhibition in assay [7] turned out to be 5.91%; in [8], 6.16%; in [9], 7.48%; in [10], 11.8%.
Take `Cc1nnc(-c2ccc(C)c(-c3ccc(C(=O)Nc4cccc(C#N)c4)cc3)c2)o1`: the inhibition in [1] worked out at 6.02%; in assay [2] it was 1.56%; in assay [3], 4.44%; in assay [4], 3.25%; in assay [5], 2.64%; in assay [6], 1.65%. Besides, the inhibition in assay [7] came out at 0.35%; in assay [8], 3.44%; in assay [9] it was 3.07%; in assay [10], 5.36%.
For the compound `CCN1CCC(CC(=O)Nc2n[nH]c3nc(-c4cccs4)c(Br)cc23)CC1`, the inhibition in assay [1] was -3.61%; in assay [2] it was -1.51%; in [3], 0.77%; in assay [4], -1.87%; in [5] it was -2.3%; in assay [6] it was -1.1%. Further, the inhibition in assay [7] is -2.19%; in [8], 0.31%; in [9], -4.11%; in assay [10], 0.24%.
Turning to `O=C1Nc2ccc(C(=O)c3ccco3)cc2C1=Cc1cc(Cl)c(O)c(Cl)c1`, the inhibition in assay [1] is 52%; in [2] it was 1.66%; in assay [3], 6.79%; in assay [4] it was 5.56%; in assay [5], 3.76%; in [6] it was -0.24%. In addition, the inhibition in assay [7] came to 0.61%; in [8] it was 3.27%; in assay [9], 3.97%; in assay [10] it was 6.51%.
